Assay [1] can be described thus: NCI Yeast Anticancer Drug Screen. Data for the rad50 strain (AID 155).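 Note: 0% = growth of vehicle-only cultures of the same strain.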 The following applies: S. cerevisiae rad50 strain growth inhibition, active compounds read high. The method in brief: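 Compounds were tested on a yeast strain with an engineered DNA damage repair alteration; the reported value is growth inhibition normalised to vehicle treatment.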
A short description of assay [2]: NCI Yeast Anticancer Drug Screen. Data for the mec2-1 strain (AID 157). The following applies: S. cerevisiae mec2-1 strain, active compounds read high. The method in brief:
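Yeast mec2-1 mutant treated with compound. Readout: growth inhibition vs vehicle controls.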

A short description of assay [3]: NCI Yeast Anticancer Drug Screen. Data for the sgs1 mgt1 strain (AID 161).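 Note: 0% = growth of cultures given vehicle only.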 To be noted: S. cerevisiae sgs1 mgt1 strain, active compounds read high. The method in brief:
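Genetically altered yeast, compound exposure, growth inhibition relative to vehicle.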

A short description of assay [4]: NCI Yeast Anticancer Drug Screen. Data for the cln2 rad14 strain (AID 165).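 Note: 0% = growth equal to vehicle treated cultures.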 To be noted: S. cerevisiae cln2 rad14 strain, active compounds read high. The method, boiled down: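 cln2 rad14 yeast strain; compound exposure; growth inhibition read vs vehicle controls.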
Assay [5] is described as follows: NCI Yeast Anticancer Drug Screen. Data for the bub3 strain (AID 167). To be noted: S. cerevisiae bub3 mutant strain, active compounds read high. The method, boiled down: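 Growth of a checkpoint-deficient yeast mutant is measured after compound exposure. Values represent inhibition relative to vehicle.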
Assay [6] can be described thus: NCI Yeast Anticancer Drug Screen. Data for the mlh1 rad18 strain (AID 175). The following applies: S. cerevisiae mlh1 rad18 strain growth inhibition, active compounds read high. The method in brief: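 Yeast w/ defined DNA-repair lesions; compound exposure; growth vs vehicle controls → % inhibition.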
Where [7] appears, read: at 5.0 µM (retest, dose inferred, filed as 0.5).
Setting [8] is: at 50.0 µM (retest, dose inferred, filed as 5.0).

Compounds without any hit were thinned out: in the full panel of roughly 79,000, 15% have a hit. A number with no mark means an inactive call. The source made the active and inactive calls. Cut-off read from the data, not from the text of the source: active = growth inhibition above about 70%; inactive = the rest.

Consider `CCOC(=O)c1ccc(-c2cccs2)n1C`, for which the growth inhibition is -14% in assay [1] (setting [7]); 6% in assay [1] (setting [8]); 65.9% in assay [1] (at 50.0 µM); -1% in assay [2] (setting [7]); -6% in assay [2] (setting [8]); 43.8% in assay [2] (at 50.0 µM). The growth inhibition is -12% in assay [3] (setting [7]); -3% in assay [3] (setting [8]); 61.9% in assay [3] (at 50.0 µM); 28% in assay [4] (setting [7]); 0% in assay [4] (setting [8]); 23.4% in assay [4] (at 50.0 µM). Besides, the growth inhibition in assay [5] (setting [7]) was -12%; in assay [5] (setting [8]), 1%; in assay [5] (at 50.0 µM) it was 67.8%; in assay [6] (setting [7]), -9%; in assay [6] (setting [8]), -1%; in assay [6] (at 50.0 µM), 43.2%.

For `CC/C(=C\c1cccc(OC)c1)c1ccncc1`, the growth inhibition is 17% in assay [1] (setting [7]); 84% (active) in assay [1] (setting [8]); 94.7% (active) in assay [1] (at 50.0 µM); 12% in assay [2] (setting [7]); 92% (active) in assay [2] (setting [8]); 94.2% (active) in assay [2] (at 50.0 µM). Also, the growth inhibition in assay [3] (setting [7]) is 40%; in assay [3] (setting [8]), 91% (active); in assay [3] (at 50.0 µM), 95.3% (active); in assay [4] (setting [7]), 14%; in assay [4] (setting [8]), 81% (active); in assay [4] (at 50.0 µM), 90.3% (active). Further, the growth inhibition is 35% in assay [5] (setting [7]); 89% (active) in assay [5] (setting [8]); 94.8% (active) in assay [5] (at 50.0 µM); 32% in assay [6] (setting [7]); 87% (active) in assay [6] (setting [8]); 93.9% (active) in assay [6] (at 50.0 µM).

For the compound `CCCCCCCCCCCCCC/C(=C/OCC[N+](C)(C)C)OC(C)=O` (tested in a mixture with another compound), the growth inhibition in assay [1] (setting [7]) was 99% (active); in assay [1] (setting [8]), 99% (active); in assay [1] (at 50.0 µM), 99.7% (active); in assay [2] (setting [7]), 99% (active); in assay [2] (setting [8]), 100% (active); in assay [2] (at 50.0 µM), 99.8% (active). Further, the growth inhibition in assay [3] (setting [7]) was 94% (active); in assay [3] (setting [8]) it was 100% (active); in assay [3] (at 50.0 µM) it was 99.8% (active); in assay [4] (setting [7]), 99% (active); in assay [4] (setting [8]) it was 99% (active); in assay [4] (at 50.0 µM) it was 99.3% (active). Besides, the growth inhibition in assay [5] (setting [7]) was 99% (active); in assay [5] (setting [8]), 99% (active); in assay [5] (at 50.0 µM), 99.7% (active); in assay [6] (setting [7]), 98% (active); in assay [6] (setting [8]), 100% (active); in assay [6] (at 50.0 µM) it was 99.7% (active).

As to `O=C1c2cc([N+](=O)[O-])cc3cc([N+](=O)[O-])cc(c23)C(=O)N1CCCNCCNCCCN1C(=O)c2cc([N+](=O)[O-])cc3cc([N+](=O)[O-])cc(c23)C1=O`, the growth inhibition in assay [1] (setting [7]) is 85% (active); in assay [1] (setting [8]), 93% (active); in assay [1] (at 50.0 µM), 61%; in assay [2] (setting [7]), 32%; in assay [2] (setting [8]) it was 96% (active); in assay [2] (at 50.0 µM) it was 77.4% (active). For the same compound, the growth inhibition was 93% (active) in assay [3] (setting [7]); 94% (active) in assay [3] (setting [8]); 80.9% (active) in assay [3] (at 50.0 µM); 22% in assay [4] (setting [7]); 92% (active) in assay [4] (setting [8]); 83% (active) in assay [4] (at 50.0 µM). Moreover, the growth inhibition in assay [5] (setting [7]) is 9%; in assay [5] (setting [8]) it was 95% (active); in assay [5] (at 50.0 µM) it was 83.7% (active); in assay [6] (setting [7]) it was 66%; in assay [6] (setting [8]), 91% (active); in assay [6] (at 50.0 µM), 77.3% (active).

For the compound `C=CCOCCC(=O)OCC=C`, the growth inhibition in assay [1] (setting [7]) was 0%; in assay [1] (setting [8]) it was -2%; in assay [1] (at 50.0 µM) it was 7%; in assay [2] (setting [7]), 1%; in assay [2] (setting [8]) it was 0%; in assay [2] (at 50.0 µM), 40.4%. For the same compound, the growth inhibition in assay [3] (setting [7]) is 1%; in assay [3] (setting [8]), -1%; in assay [3] (at 50.0 µM), 15.9%; in assay [4] (setting [7]), -1%; in assay [4] (setting [8]), 0%; in assay [4] (at 50.0 µM), 72.2% (active). For the same compound, the growth inhibition in assay [5] (setting [7]) was -2%; in assay [5] (setting [8]), -1%; in assay [5] (at 50.0 µM) it was 67.4%; in assay [6] (setting [7]), -1%; in assay [6] (setting [8]) it was -1%; in assay [6] (at 50.0 µM), 70.8% (active).

In the case of `C[CH2][Ge]([CH2]C)[CH2]C.C[CH2][Ge]([Cl])[CH2]C.C[CH2][Ge][CH2]C`, the growth inhibition in assay [1] (setting [7]) was 19%; in assay [1] (setting [8]), 96% (active); in assay [1] (at 50.0 µM) it was 98% (active); in assay [2] (setting [7]), 15%; in assay [2] (setting [8]), 98% (active); in assay [2] (at 50.0 µM), 98.6% (active). The growth inhibition in assay [3] (setting [7]) was 23%; in assay [3] (setting [8]) it was 96% (active); in assay [3] (at 50.0 µM) it was 98.1% (active); in assay [4] (setting [7]) it was 8%; in assay [4] (setting [8]) it was 94% (active); in assay [4] (at 50.0 µM), 97% (active). For the same compound, the growth inhibition in assay [5] (setting [7]) is 17%; in assay [5] (setting [8]), 96% (active); in assay [5] (at 50.0 µM), 98.2% (active); in assay [6] (setting [7]), 12%; in assay [6] (setting [8]) it was 95% (active); in assay [6] (at 50.0 µM), 98.2% (active).

Take `CC1=Nc2ccccc2/C1=C\c1c(C)[nH]c2ccccc12`: the growth inhibition is 33% in assay [1] (setting [7]); 96% (active) in assay [1] (setting [8]); 83% (active) in assay [1] (at 50.0 µM); 39% in assay [2] (setting [7]); 98% (active) in assay [2] (setting [8]); 86.8% (active) in assay [2] (at 50.0 µM). Further, the growth inhibition in assay [3] (setting [7]) is 38%; in assay [3] (setting [8]) it was 97% (active); in assay [3] (at 50.0 µM) it was 85.2% (active); in assay [4] (setting [7]), 10%; in assay [4] (setting [8]), 96% (active); in assay [4] (at 50.0 µM), 74.3% (active). Also, the growth inhibition in assay [5] (setting [7]) was 53%; in assay [5] (setting [8]), 97% (active); in assay [5] (at 50.0 µM), 87.8% (active); in assay [6] (setting [7]), 58%; in assay [6] (setting [8]), 94% (active); in assay [6] (at 50.0 µM) it was -32.6%.

Consider `O=C(Oc1c([N+](=O)[O-])cc(-c2ccc([N+](=O)[O-])cc2)cc1[N+](=O)[O-])c1ccccc1`, for which the growth inhibition in assay [1] (setting [7]) was 32%; in assay [1] (setting [8]) it was 56%; in assay [1] (at 50.0 µM), 74.7% (active); in assay [2] (setting [7]), 86% (active); in assay [2] (setting [8]), 89% (active); in assay [2] (at 50.0 µM), 78.1% (active). The growth inhibition in assay [3] (setting [7]) was 80% (active); in assay [3] (setting [8]) it was 87% (active); in assay [3] (at 50.0 µM), 82.5% (active); in assay [4] (setting [7]) it was 34%; in assay [4] (setting [8]), 76% (active); in assay [4] (at 50.0 µM), 79.3% (active). In addition, the growth inhibition in assay [5] (setting [7]) was 49%; in assay [5] (setting [8]) it was 74% (active); in assay [5] (at 50.0 µM), 74.3% (active); in assay [6] (setting [7]) it was 82% (active); in assay [6] (setting [8]) it was 83% (active); in assay [6] (at 50.0 µM), 82.7% (active).

Consider `CNCC(O)c1cccc(O)c1` (stereo not given), for which the growth inhibition was 7% in assay [1] (setting [7]); 11% in assay [1] (setting [8]); 74.9% (active) in assay [1] (at 50.0 µM); 2% in assay [2] (setting [7]); -9% in assay [2] (setting [8]); 14.8% in assay [2] (at 50.0 µM). Besides, the growth inhibition was 2% in assay [3] (setting [7]); -7% in assay [3] (setting [8]); 45% in assay [3] (at 50.0 µM); 8% in assay [4] (setting [7]); -12% in assay [4] (setting [8]); 19% in assay [4] (at 50.0 µM). Also, the growth inhibition is 0% in assay [5] (setting [7]); -18% in assay [5] (setting [8]); 21.2% in assay [5] (at 50.0 µM); 1% in assay [6] (setting [7]); -5% in assay [6] (setting [8]); 31% in assay [6] (at 50.0 µM).

Take `Cc1ccc(N2C(c3ccccc3)=CC(=C3C=CC(=O)C=C3)C=C2c2ccccc2)cc1`: the growth inhibition is 9% in assay [1] (setting [7]); 71% (active) in assay [1] (setting [8]); 94.2% (active) in assay [1] (at 50.0 µM); 12% in assay [2] (setting [7]); 83% (active) in assay [2] (setting [8]); 98.5% (active) in assay [2] (at 50.0 µM). For the same compound, the growth inhibition in assay [3] (setting [7]) is 7%; in assay [3] (setting [8]) it was 83% (active); in assay [3] (at 50.0 µM) it was 93.7% (active); in assay [4] (setting [7]) it was -5%; in assay [4] (setting [8]), 71% (active); in assay [4] (at 50.0 µM) it was 78.9% (active). In addition, the growth inhibition in assay [5] (setting [7]) was 7%; in assay [5] (setting [8]), 80% (active); in assay [5] (at 50.0 µM) it was 92.5% (active); in assay [6] (setting [7]) it was 13%; in assay [6] (setting [8]), 89% (active); in assay [6] (at 50.0 µM) it was 96.8% (active).
